Test results reported in PubChem BioAssay (NCI).
“And” between values parts separate entries of the source, which are not always exact repeats. Identical values can stand only once. The panel holds about 79,000 compounds, 15% with a hit somewhere; the sample as a whole holds those more often. The source made the active and inactive calls. Cut-off read from the data, not from the text of the source: active = growth inhibition above about 70%; inactive = the rest.

Columns and labels:
[1] = NCI Yeast Anticancer Drug Screen. Data for the rad50 strain (AID 155);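 note: 0% = growth of vehicle-only cultures of the same strain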; details: S. cerevisiae rad50 strain growth inhibition, hits give high values; at 50.0 µM unless noted
Method in brief: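 Genetically altered yeast (DNA repair pathway); compound treatment; growth inhibition vs vehicle ctrl.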

[2] = NCI Yeast Anticancer Drug Screen. Data for the mec2-1 strain (AID 157); details: S. cerevisiae mec2-1 strain, hits give high values; at 50.0 µM unless noted
Method in brief: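 Test agents were screened against the mec2-1 yeast strain, with defined DNA repair or cell cycle alteration. Growth was scored as inhibition against vehicle-only controls.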

[3] = NCI Yeast Anticancer Drug Screen. Data for the sgs1 mgt1 strain (AID 161);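 note: 0% = growth of cultures given vehicle only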; details: S. cerevisiae sgs1 mgt1 strain, hits give high values; at 50.0 µM unless noted
Method in brief: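 Read-out: growth inhibition vs vehicle controls. Cells: mutant yeast strain deficient in DNA damage repair.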

[4] = NCI Yeast Anticancer Drug Screen. Data for the cln2 rad14 strain (AID 165);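 note: 0% = growth equal to vehicle treated cultures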; details: S. cerevisiae cln2 rad14 strain, hits give high values; at 50.0 µM unless noted
Method in brief: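 Growth of compound-exposed yeast (cln2 rad14 genotype) measured and expressed as inhibition relative to vehicle.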

[5] = NCI Yeast Anticancer Drug Screen. Data for the bub3 strain (AID 167); details: S. cerevisiae bub3 mutant strain, hits give high values; at 50.0 µM unless noted
Method in brief: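 Yeast carrying a defined mutation is treated with each compound, and growth is compared with that of vehicle-exposed cells to give inhibition.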

[6] = NCI Yeast Anticancer Drug Screen. Data for the mlh1 rad18 strain (AID 175); details: S. cerevisiae mlh1 rad18 strain growth inhibition, hits give high values; at 50.0 µM unless noted
Method in brief: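 In this whole-cell yeast screen, a strain with altered DNA damage repair is challenged with compound, and its growth is measured against matched vehicle-treated controls.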

Measured: growth inhibition

Cc1ccc([N+](=O)[O-])cc1NC(=O)Oc1ccc(Cl)cc1Cl
inactive: [1] -5% | [2] 8.55% | [3] -10.9% | [4] 1% | [5] 2.5% | [6] -13.3%

CC1(C)CCC2=C(O1)C(=O)c1ccccc1C2=O
inactive: [1] 13.8% | [2] -3.45% | [3] 29.6% | [4] 3.35% | [5] 35.8% | [6] 18%

CN(C)/C=N/n1c2ccccc2c2ccccc21
inactive: [1] -1.7% | [2] -6.8% | [3] 0% | [4] -7.55% | [5] 23.6% | [6] 14.8%

CC1=C(C(=O)CC(=O)C(=O)Nc2ccc(Cl)cc2C)Sc2ccccc2N1
inactive: [1] -4.7% | [2] 3.25% | [3] -26.6% | [4] 9.35% | [5] 6.7% | [6] -22.6%

O=C1NC(=S)N/C1=C\c1ccc(Cl)cc1
inactive: [1] -5.75% | [2] -4.8% | [3] 15% | [4] -5.9% | [5] -9.3% | [6] -39.7%

O=C(O)C1=CCCc2ccc3ccccc3c21
inactive: [1] 10.2% | [2] 6% | [3] 0.2% | [4] -20.4% | [5] -27.9% | [6] 6.25%

Cc1nc(CO)c(-c2ccc([N+](=O)[O-])cc2)o1
inactive: [1] 0.4% | [2] -4% | [3] -8.75% | [4] -20.4% | [5] -13.1% | [6] -1.5%

CC(C)C1=CCC2C(=C1)CCC1C(C)(N=C=O)CCCC21C (stereo unspecified)
inactive: [1] -28.6% | [2] -10.1% | [3] -7.7% | [4] -51.8% | [5] 38.8% | [6] -4%

Cc1ccccc1C=NC12CC3CC(CC(C3)C1)C2
inactive: [1] -24.8% | [2] -18.1% | [3] -22.2% | [4] 7.2% | [5] -8.4% | [6] -25.1%

CN(C)C(=O)Sc1cccc([N+](=O)[O-])c1
inactive: [1] 9.5% | [2] -14.9% | [3] -21.8% | [4] -38.3% | [5] 10.5% | [6] -25.6%

NC(Cc1ccc2nc3c4ccccc4c(=O)cc-3oc2c1)C(=O)O (stereo unspecified)
inactive: [1] -23.4% | [2] -40.9% | [3] -14.6% | [4] 19.3% | [5] 10.1% | [6] -13.7%

C/C(CC1(O)C(=O)Nc2ccccc21)=N\O (stereo unspecified)
inactive: [1] -1.95% and -34.7% | [2] -8.5% and -46.1% | [3] -30.6% | [4] 8.6% | [5] -16.2% | [6] 6.55% and -10%

O=C(CNC(=O)C(Cc1ccccc1)N1C(=O)c2ccccc2C1=O)Nc1ccccc1 (stereo unspecified)
inactive: [1] 34.4% | [2] -1.55% | [3] 46.3% | [4] 5% | [5] 17.4% | [6] 6.55%

CCCCCCCCN(CCCCCCCC)CC(O)c1cc(Cl)c(Cl)c(Cl)c1 (stereo unspecified)
inactive: [1] 24.1% | [2] 12.3% | [3] 47.4% | [4] 53.9% | [5] 18.6% | [6] 33%

O=C(Cc1nc2ccccc2o1)C(=O)Nc1cccc(Cl)c1
inactive: [1] -4.25% | [2] 0.9% | [3] -1.95% | [4] -42.2% | [5] 3.65% | [6] 19.1%

CN1CC(c2ccccc2)C(O)(C2(c3ccccc3)CN(C)CC(c3ccccc3)C2=O)C(c2ccccc2)C1 (stereo unspecified)
inactive: [1] 5.7% | [2] 7.25% | [3] -30.4% | [4] -6.7% | [5] -17.4% | [6] -7.65%

CCCCCCN1COCC(COc2ccc(Cl)cc2)OC1 (stereo unspecified)
inactive: [1] 23.8% | [2] 18.8% | [3] 36.9% | [4] 22.1% | [5] 10.7% | [6] 50.1%

CCN(CC)CCC1CCCCN1CC(=O)N1c2ccccc2NC(=O)c2ccccc21 (stereo unspecified)
inactive: [1] -2.9% | [2] 2% | [3] 8.9% | [4] 8.2% | [5] -0.9% | [6] 0.25%

CC(C)CCNc1ccccc1
inactive: [1] 1.55% | [2] -7.65% | [3] -9.85% | [4] -2.8% | [5] 3.55% | [6] 0.45%

CCCCCN1C(=O)c2ccccc2C1=O
inactive: [1] 23.1% | [2] 10.5% | [3] 6.4% | [4] 5.15% | [5] 6.3% | [6] -0.55%

N#CC(C#N)N=O (tested in a mixture with another compound)
inactive: [1] -4.1% | [2] -15.3% | [3] -15.2% | [4] -19.7% | [5] -6.9% | [6] -6.25%

Nc1nc(CC2(O)CCCCC2)cc(-c2ccccc2)n1
inactive: [1] 49% | [2] 29.6% | [3] 21.1% | [4] 55.2% | [5] 45.5% | [6] 44.8%

O=C(c1ccccc1)C1CC1C(=O)c1ccccc1 (stereo unspecified)
inactive: [1] -3.55% | [2] -11.8% | [3] -6.1% | [4] -61.5% | [5] 38.3% | [6] -3.45%

COc1cccc(OC)c1NC(=O)C(=O)Nn1c(NNC(=O)c2ccncc2)nc2ccccc2c1=O
inactive: [1] 28.6% | [2] 26.5% | [3] 4.65% | [4] -30.1% | [5] 35% | [6] 38.4%

Cc1ccc2c(N=Nc3ccc(C(=N)N)cc3)ccc(O)c2n1
active: [1] 99.3% | [2] 99.4% | [3] 99.5% | [4] 98.2% | [5] 99.2% | [6] 99.2%

COC(NC(=O)Nc1ccccc1C)(C(F)(F)F)C(F)(F)F
inactive: [1] -12.3% | [2] -22.4% | [3] -34.4% | [4] 2.8% | [5] -24.4% | [6] -12.8%

NC(=O)C(O)c1c[nH]c2ccccc12 (stereo unspecified)
inactive: [1] 3.7% | [2] 1.75% | [3] -1.45% | [4] 6.4% | [5] -15% | [6] 8.2%

Nn1nnc2ccccc21
inactive: [1] 26.8% | [2] 24.8% | [3] 16.3% | [4] 33% | [5] 7.1% | [6] 32.1%

CC(=O)OC(C#N)c1ccco1 (stereo unspecified)
inactive: [1] -11.4% | [2] -49.1% | [3] -25.2% | [4] 5.8% | [5] -38.2% | [6] -7.85%

O=C(O)/C(=C/c1cccs1)c1ccc(F)cc1
inactive: [1] 19.1% | [2] 12.2% | [3] 15% | [4] 28.9% | [5] -3.2% | [6] 3.75%

CS(=O)(=O)c1ncc(Br)cn1
inactive: [1] 15.6% | [2] -6.85% | [3] 5.45% | [4] 17.1% | [5] 6.4% | [6] 7.75%

COC(=O)[C@@H]1Cc2cc(O)c(O)cc2C2(CCN(C)CC2)O1
inactive: [1] -21.5% | [2] -22.8% | [3] -17.6% | [4] -12.2% | [5] -10.7% | [6] -29.1%

CCc1ccc2nccc(NCCCN(C)C)c2c1[N+](=O)[O-]
inactive: [1] 3.55% | [2] -13.4% | [3] 6.7% | [4] 15.2% | [5] -17.7% | [6] 13.5%

CCCCCCOc1ccccc1CO
inactive: [1] 14.7% | [2] 10.6% | [3] -1.5% | [4] 2% | [5] -8.15% | [6] 10.8%

Nc1cccc(OCCCCCOc2cccc(N)c2)c1
inactive: [1] -35.1% | [2] -40.3% | [3] -5.75% | [4] 6.6% | [5] -34.5% | [6] -20.4%

N#Cc1[nH]c(=O)n(-c2ccccc2)c1N
inactive: [1] -40.2% | [2] -57.8% | [3] -60.2% | [4] -22.4% | [5] -17.2% | [6] -37%

Cc1ccc(S(=O)(=O)N(CC(=O)c2ccccc2)c2ccc(Br)cc2)cc1
inactive: [1] 22.9% | [2] 6.6% | [3] 26.1% | [4] 4.9% | [5] 2.05% | [6] 16.1%

CCS(=O)(=O)CC(O)CS(=O)(=O)CC
inactive: [1] 6.5% | [2] -6.35% | [3] -38% | [4] -4.95% | [5] -6.35% | [6] -15.4%

CC(C)(C)C1C=C(Sc2ccccc2)C(=O)O1 (stereo unspecified)
inactive: [1] 28.8% | [2] 7.3% | [3] 6.25% | [4] 1.8% | [5] 61.2% | [6] 30.1%

Cc1ccc(C(CCC#N)OC(C)C)cc1 (stereo unspecified)
inactive: [1] 0.95% | [2] 19.8% | [3] 25.1% | [4] 11.9% | [5] 3.15% | [6] 21.1%

NC(CCO)P(=O)(O)O (stereo unspecified)
inactive: [1] 13.3% | [2] -6.05% | [3] -20.2% | [4] -55.7% | [5] 2.05% | [6] -4.6%
